The structures appear in SMILES notation. About 14,000 (4.5%) of roughly 310,000 compounds showed an effect of 50% or more. The effect is printed as a negative number. The sample holds strong results, similar compounds and a random draw of the others, so the mix is not that of the screen.
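Also: peak tail current of the secondary pulse compared with the same well before compound.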

The assay deals with human ether-à-go-go-related gene (hERG) potassium channel (human, UniProt Q12809). Nature of the assay: primary screen, population patch clamp on CHO cells stably expressing hERG; higher = less effect of the substance.
human ether-à-go-go-related gene (hERG) potassium channel, sequence (Q12809 whole entry, looked up): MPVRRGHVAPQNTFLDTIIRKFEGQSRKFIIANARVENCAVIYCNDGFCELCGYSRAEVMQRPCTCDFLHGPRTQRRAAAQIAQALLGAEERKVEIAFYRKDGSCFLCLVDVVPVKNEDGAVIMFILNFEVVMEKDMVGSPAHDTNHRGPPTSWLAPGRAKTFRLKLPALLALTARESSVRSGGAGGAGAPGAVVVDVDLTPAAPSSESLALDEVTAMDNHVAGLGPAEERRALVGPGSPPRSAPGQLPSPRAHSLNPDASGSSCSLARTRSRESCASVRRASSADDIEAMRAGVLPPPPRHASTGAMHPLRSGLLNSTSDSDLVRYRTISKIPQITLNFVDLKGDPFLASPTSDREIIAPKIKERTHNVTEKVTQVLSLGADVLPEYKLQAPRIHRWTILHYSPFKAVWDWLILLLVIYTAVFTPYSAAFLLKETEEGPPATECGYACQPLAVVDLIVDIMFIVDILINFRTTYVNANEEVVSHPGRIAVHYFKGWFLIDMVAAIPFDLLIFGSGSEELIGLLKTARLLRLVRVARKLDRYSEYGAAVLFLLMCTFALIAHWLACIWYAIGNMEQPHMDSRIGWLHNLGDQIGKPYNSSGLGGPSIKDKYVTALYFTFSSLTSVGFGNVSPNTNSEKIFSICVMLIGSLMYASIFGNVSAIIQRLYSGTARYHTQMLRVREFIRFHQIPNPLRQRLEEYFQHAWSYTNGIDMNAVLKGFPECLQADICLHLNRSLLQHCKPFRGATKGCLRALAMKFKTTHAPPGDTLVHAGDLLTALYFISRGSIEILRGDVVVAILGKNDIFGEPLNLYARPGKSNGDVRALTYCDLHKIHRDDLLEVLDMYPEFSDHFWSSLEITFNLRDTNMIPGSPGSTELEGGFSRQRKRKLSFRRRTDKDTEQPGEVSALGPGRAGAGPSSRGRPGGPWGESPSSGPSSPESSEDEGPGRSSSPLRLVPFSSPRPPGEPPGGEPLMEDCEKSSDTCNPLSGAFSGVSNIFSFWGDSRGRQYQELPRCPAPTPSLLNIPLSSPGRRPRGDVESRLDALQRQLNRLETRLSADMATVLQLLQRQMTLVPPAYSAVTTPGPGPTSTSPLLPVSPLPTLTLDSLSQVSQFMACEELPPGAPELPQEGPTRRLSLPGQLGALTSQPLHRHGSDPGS
Consider `O=C(NCc1ccccc1)C1CCCN(S(=O)(=O)c2cccs2)C1` (stereo not drawn), for which the “hERG current change (%, negative = inhibition) at 10uM” value amounted to -0.56%.
The same measure for `Cc1cc(S(=O)(=O)N2CCCC2)ccc1OCC(=O)NCc1ccccc1`: -11.8%; for `Br.COc1ccccc1N1Cc2ccccc2C1`: -13.2%; for `Cc1ccccc1OCC(O)Cn1c(NCCN(C)C)nc2c1c(=O)n(C)c(=O)n2C` (stereo not drawn): -20.3%.
`COC1=CC=C2[C@H]3Cc4ccc(OC)c5c4[C@@]2(CCN3C)[C@H]1O5.Cl`: the “hERG current change (%, negative = inhibition) at 10uM” value was 10.3%.
For the compound `O=C(N/C(=C\c1ccc(Br)cc1)C(=O)N1CCOCC1)c1ccc([N+](=O)[O-])cc1`, the “hERG current change (%, negative = inhibition) at 10uM” value is given as -75.5%.
Consider `COc1ccc(-c2nnn(CC(=O)N(C3CCCCC3)C(C)C(=O)NC3CCCC3)n2)cc1OC` (stereo not drawn), for which the “hERG current change (%, negative = inhibition) at 10uM” value is -22.1%.
With `COc1cc(/C=C(/C(=O)c2cccs2)c2nc3ccccc3[nH]2)ccc1O`, the “hERG current change (%, negative = inhibition) at 10uM” value turned out to be -22.2%.
The same measure for `CN(C)S(=O)(=O)c1ccc(N2CCCC2)c(C(=O)Nc2ccc(Br)cc2F)c1`: 3.03%; for `N#C/C(=C\c1c(N2CCOCC2)nc2ccccn2c1=O)S(=O)(=O)c1ccccc1`: -63.2%.
Take `COc1ccc(C(=O)Nc2ccccc2N2CCN(C(=O)c3ccccc3)CC2)cc1Br`: the “hERG current change (%, negative = inhibition) at 10uM” value is reported as -8.68%.
The same measure for `CC(=O)NC(=O)COC(=O)c1ccc2ncsc2c1`: 18.5%; for `Fc1cccc(Cl)c1Cn1nnc(-c2ccc(N3CCOCC3)cc2)n1`: 8.99%.
The figure for `O=C(O)C(=O)O.O=[N+]([O-])c1cccc(CN2CCN(Cc3ccc(Br)cc3)CC2)c1` is -72.4%.
The same measure for `CCN(CC)CCNc1nc(-c2ccccc2)c2c(c1C#N)CC(C)(C)OC2`: -66.4%.
On to `COc1ccc(C(=O)/C=C/Nc2ccc([N+](=O)[O-])cc2C)c(OC)c1`, for which the “hERG current change (%, negative = inhibition) at 10uM” value was 3.07%.
`Cc1ccc(/C=N/NS(=O)(=O)c2ccc([N+](=O)[O-])cc2)o1`: the “hERG current change (%, negative = inhibition) at 10uM” value is listed as 26.4%.
Consider `O=C(CNS(=O)(=O)/C=C/c1ccccc1)OC1CCOC1=O` (stereo not drawn), for which the “hERG current change (%, negative = inhibition) at 10uM” value is on record as 15.9%.
For `Cn1c(CNC(=O)c2cccs2)n[nH]c1=S`, the “hERG current change (%, negative = inhibition) at 10uM” value was 18.1%.
With `O=C(Cn1nnc(-c2ccccc2)n1)c1ccccc1`, the “hERG current change (%, negative = inhibition) at 10uM” value is 7.22%.
The same measure for `COc1ccc(C2C(C#N)=C(N)Oc3c2c(C)nn3-c2ccccc2)cc1Cn1nc(C)c([N+](=O)[O-])c1C` (stereo not drawn): -4.96%.
Turning to `CC(C)(C)NC(=O)Cn1c(=O)c(=O)n(Cc2ccccc2)c2ccc(Cl)cc21`, the “hERG current change (%, negative = inhibition) at 10uM” value is listed as -0.233%.
The same measure for `CCOC(=O)C1CCN(CC(C)(C)NS(=O)(=O)c2ccc(Cl)cc2)CC1`: -1.75%; for `O=C(CSc1nc(-c2ccc(F)cc2)cs1)N1CCOCC1`: -25.4%; for `Cc1ccc(NC(=O)CN(C)C(=O)CSc2nc3ccccc3c(=O)n2Cc2ccco2)cc1`: -71.1%.
Regarding `CC1(C)Cc2c(C#N)c(NCc3ccco3)nc(-c3ccco3)c2CO1`, the “hERG current change (%, negative = inhibition) at 10uM” value stood at -8.94%.
The figure for `CCN(CC)CCN(C(=O)c1ccc2c(c1)CCCC2)c1nc2ccc(OC)cc2s1.Cl` is -5.4%.
The figure for `COc1ccc(CNc2nc(SCc3cc(=O)n4cc(Cl)ccc4n3)nc3ccccc23)cc1` is -44%; for `C=CCOC(=O)C1=C[C@H](c2coc3ccccc3c2=O)C[C@H](OCc2ccc(CO)cc2)O1` it is -62.3%; for `FC(F)(F)c1cccc(-c2nnc3ccc(C(F)(F)F)cn23)c1` it is -65.2%.
The figure for `Cn1nnnc1SCC(=O)c1c(N)n(C)c(=O)n(C)c1=O` is 18.3%; for `COCC(C)n1c(COc2ccccc2F)nnc1SCC(=O)c1c(N)n(C)c(=O)n(C)c1=O` (stereo not drawn) it is 16.4%; for `CCO[C@@H]1OC(C(=O)N2CCN(Cc3ccc4c(c3)OCO4)CC2)=C[C@H](C2CC2)[C@H]1CCCO` it is -18.7%.
As for `O=C(Nc1ccc(N2CCN(C(=O)c3cccs3)CC2)cc1)c1ccc(Br)o1`, the “hERG current change (%, negative = inhibition) at 10uM” value is -75.8%.
The figure for `CC1(C)NC(=O)N(CCCCOc2cccc(C(F)(F)F)c2)C1=O` is -6.92%.
The same measure for `COc1ccccc1NS(=O)(=O)c1cc(NC(=O)c2[nH]c(C)c(C(C)=O)c2C)ccc1N1CCOCC1`: 0.128%.
The same measure for `CCCCOc1ccc(-c2nnc(N)s2)cc1`: 2.84%.
For the compound `COc1ccc(NC(=O)CN(C)C(=O)Cc2c(C)nc3ccccc3c2C)cc1`, the “hERG current change (%, negative = inhibition) at 10uM” value is on record as -46.1%.
The figure for `Cc1cccc(C)c1OCc1cc(C(=O)N(Cc2nccn2C)C(C)C)no1` is -5.91%; for `CCCC(Oc1ccc(Br)cc1)c1nc2c3cc(OC)c(OC)cc3nc(=S)n2[nH]1` (stereo not drawn) it is 14.5%.
The figure for `Cc1ccc2[nH]c3c(c2c1)CN(C(=O)CN1CCN(Cc2ccc4c(c2)OCO4)CC1)CC3` is -54.8%; for `Clc1ccc2c(c1)c1cc(Cl)ccc1n2CN1CCOCC1` it is -1.99%; for `CCc1c(C)nc2ncnn2c1N1CCC(C(=O)Nc2ccccc2)CC1` it is -44.4%.
The figure for `Cc1cccc(N2CCN(C3=NC(=O)C(Cc4ccccc4)S3)CC2)c1` (stereo not drawn) is -30.7%; for `Cc1cc(C)n2nc(SCc3nnc(SCc4ccccc4C)s3)nc2n1` it is -64.9%.

The values are drawn from article PMC4336329 (PLoS ONE, 2015).
